In a collection of fitness landscapes (doi:10.1038/s41467-024-54723-y):
The full ranking holds about 18,000 sequences; the median of “TetR repression strength (sort-seq, GFP reporter)” is about 0.23, and the highest 2% start at about 0.68. This excerpt belongs to a sample that is enriched for the highest values.

Target: TetR (class B, Tn10) (UniProt P04483)
Experiment: TetR repression strength (sort-seq, GFP reporter) (relative to tetO2 = 1); higher = stronger repression
Settings: E. coli
How it was run: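 In LB with 50 µg/mL chloramphenicol, E. coli SIG10-MAX holding a low-copy library with eight randomized operator positions between a constitutive promoter and sfGFP, plus constitutive TetR, grew for 5 h at 37 °C. FACS then sorted 10^6 cells into 13 fluorescence bins for Illumina sequencing of each bin. Repression strength equals the top bin index plus one less the read-weighted mean bin, normalized to the unaltered operator. Values from three independent transformations were averaged when reads were ≥30 in every replicate and the CV was ≤0.5.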

Sequence of TetR (class B, Tn10) (P04483 whole entry): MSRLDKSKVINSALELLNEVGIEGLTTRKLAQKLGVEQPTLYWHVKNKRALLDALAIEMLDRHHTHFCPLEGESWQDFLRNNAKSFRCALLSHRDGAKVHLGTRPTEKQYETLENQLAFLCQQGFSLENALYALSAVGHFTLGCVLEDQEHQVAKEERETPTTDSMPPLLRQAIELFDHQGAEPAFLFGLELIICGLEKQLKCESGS

Sequence | TetR repression strength
TCCCGGTCAGTGAGAGAGA | 0.591
TCCCAGCAAGTTATGGAGA | 0.701
TCCCGCTTAGTCCGTGAGA | 0.183
TCCCGTGGAGTACTAGAGA | 0.229
TCCCTGTCAGTTACTGAGA | 0.327
TCCCTATCAGTCCGAGAGA | 0.324
TCCCGTCCAGTCTGAGAGA | 0.152
TCCCGTACAGTCGGGGAGA | 0.698
TCCCAGCCAGTCGGGGAGA | 0.184
TCCCTTTCAGTGACTGAGA | 0.435
TCCCGGCCAGTTGTTGAGA | 0.199
TCCCGGGCAGTTCAAGAGA | 0.417
TCCCACGGAGTCACCGAGA | 0.205
TCCCCACTAGTAAATGAGA | 0.726
TCCCGCGCAGTGTAAGAGA | 0.222
TCCCTTCCAGTTCTGGAGA | 1.04
TCCCTCACAGTGATAGAGA | 0.513
TCCCTACCAGTGATAGAGA | 0.94
TCCCCGCCAGTAAAAGAGA | 0.389
TCCCAATAAGTGATTGAGA | 0.408
TCCCTTCTAGTTACTGAGA | 0.464
TCCCTCGCAGTGAGCGAGA | 0.22

Sequence | TetR repression strength
TCCCTTTTAGTGCATGAGA | 0.711
TCCCTATCAGTGTCAGAGA | 0.958
TCCCCTGTAGTGTTTGAGA | 0.396
TCCCTCATAGTAAGAGAGA | 0.291
TCCCTTAGAGTGAGGGAGA | 0.0732
TCCCCTGGAGTCCTGGAGA | 0.439
TCCCTAGGAGTACGAGAGA | 1.01
TCCCTATCAGTGTTCGAGA | 0.777
TCCCCGGCAGTATGTGAGA | 0.189
TCCCAATGAGTGGGCGAGA | 0.238
TCCCGGAGAGTCGTTGAGA | 0.118
TCCCACTGAGTCAGAGAGA | 0.279
TCCCACTGAGTGATAGAGA | 0.551
TCCCTACGAGTACTCGAGA | 0.207
TCCCTTGTAGTATGTGAGA | 0.133
TCCCTGTAAGTGACGGAGA | 0.796
TCCCGTGTAGTTGTTGAGA | 0.0138
TCCCGGGGAGTTCGGGAGA | 0.307
TCCCGAAAAGTGCAGGAGA | 0.26
TCCCAGTCAGTTCAGGAGA | 0.096
TCCCGCTAAGTTTCTGAGA | 0.393
TCCCGAGAAGTGATAGAGA | 0.425

Sequence | TetR repression strength
TCCCAGCGAGTACGTGAGA | 0.134
TCCCCACAAGTATCAGAGA | 0.752
TCCCGGGGAGTGCTGGAGA | 0.359
TCCCTCGTAGTGTTTGAGA | 0.362
TCCCGTGCAGTGGGAGAGA | 0.177
TCCCGATTAGTAGGGGAGA | 0.844
TCCCGTCGAGTGGGAGAGA | 0.494
TCCCATTTAGTCTATGAGA | 0.279
TCCCGCATAGTACGTGAGA | 0.273
TCCCCTTTAGTGCCTGAGA | 0.523
TCCCAGTCAGTAGGCGAGA | 0.16
TCCCAATCAGTTATCGAGA | 0.468
TCCCTAAAAGTGTAGGAGA | 0.131
TCCCGGGCAGTGGGGGAGA | 0.347
TCCCTGTAAGTCGTGGAGA | 0.309
TCCCCCCCAGTGGATGAGA | 0.232
TCCCTATCAGTGTTTGAGA | 0.767
TCCCCGTCAGTGATAGAGA | 0.35
TCCCTCCGAGTAGGTGAGA | 0.222
TCCCTATGAGTTTAAGAGA | 1.03
TCCCGAGCAGTTATAGAGA | 0.686
TCCCGATGAGTTAGCGAGA | 0.201

Sequence | TetR repression strength
TCCCAGGCAGTAAGGGAGA | 0.0777
TCCCGCCTAGTAGGCGAGA | 0.391
TCCCGGTTAGTCTTGGAGA | 0.317
TCCCTTACAGTCCACGAGA | 0.808
TCCCAGCAAGTGGGTGAGA | 0.699
TCCCTTTCAGTTTTGGAGA | 0.151
TCCCTATCAGTGACAGAGA | 0.863
TCCCAAGTAGTGGGGGAGA | 0.133
TCCCCCCTAGTACGTGAGA | 0.814
TCCCCATAAGTACAAGAGA | 0.446
TCCCTGCAAGTTGATGAGA | 0.246
TCCCCGTGAGTCAGAGAGA | 0.963
TCCCTAAGAGTAAACGAGA | 0.446
TCCCTGTCAGTGATTGAGA | 0.592
TCCCGCCGAGTGGACGAGA | 0.514
TCCCTTCTAGTTGTTGAGA | 0.216
TCCCGGGGAGTGGCTGAGA | 0.301
TCCCCGTCAGTGCGGGAGA | 0.0283
TCCCATCTAGTTGGAGAGA | 0.371
TCCCTATCAGTGGTGGAGA | 0.402
TCCCACGAAGTGCCTGAGA | 0.486
TCCCCTTAAGTGTATGAGA | 0.348

Sequence | TetR repression strength
TCCCCTATAGTATAGGAGA | 0.0691
TCCCATAAAGTTCAAGAGA | 0.224
TCCCCAGTAGTGGGGGAGA | 0.14
TCCCCGGTAGTTTGAGAGA | 0.302
TCCCCGATAGTCGACGAGA | 0.0424
TCCCTTCCAGTTTCAGAGA | 0.819
TCCCGACAAGTTATCGAGA | 0.226
TCCCGAAGAGTGTTGGAGA | 0.268
TCCCGGTTAGTTAGCGAGA | 0.363
TCCCGTGCAGTAATCGAGA | 0.749
TCCCGATAAGTTGCGGAGA | 0.185
TCCCTGTGAGTCGTTGAGA | 0.443
TCCCTCATAGTGGGTGAGA | 0.0921
TCCCTCAGAGTGGACGAGA | 0.314
TCCCGACGAGTAAGTGAGA | 0.0202
TCCCGTATAGTCGGGGAGA | 0.216
TCCCGGTGAGTGAACGAGA | 0.819
TCCCGGTCAGTGCTAGAGA | 0.638
TCCCGTCAAGTGCATGAGA | 0.315
TCCCCTAAAGTGAAGGAGA | 0.721
